Bioassay records deposited in PubChem by several laboratories.
Rows were chosen to be rich in hits. Some 4.7% of all compounds tested hit in one or more screens of this group.
Mtb FBA inh = Mtb fructose-bisphosphate aldolase inhibition | P9WQA3 | purified M. tuberculosis FBA, fluorescence read-out | inhibition, % at 1 µM | 360,000 compounds, 2.3% hits | AID 588726; in the data active means inhibition above about 27%;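 further: 0% = vehicle and 100% = reference inhibitor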
Target sequence (P9WQA3 whole entry, looked up): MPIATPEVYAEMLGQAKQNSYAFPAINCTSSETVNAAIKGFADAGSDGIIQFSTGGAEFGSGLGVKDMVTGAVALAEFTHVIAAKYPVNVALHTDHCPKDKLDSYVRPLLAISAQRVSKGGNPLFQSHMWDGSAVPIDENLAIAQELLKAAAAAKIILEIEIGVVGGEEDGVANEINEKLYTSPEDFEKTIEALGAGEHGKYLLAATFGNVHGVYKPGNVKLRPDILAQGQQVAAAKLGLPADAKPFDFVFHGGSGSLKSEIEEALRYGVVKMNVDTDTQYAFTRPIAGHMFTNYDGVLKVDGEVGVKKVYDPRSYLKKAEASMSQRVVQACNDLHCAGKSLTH
RecA splice inh = Mtb RecA intein splicing inhibition. 290,000 compounds, 0.75% hits. cell-free RecA intein splicing, fluorescence. AID 2221. P9WHJ3. inhibition, % (no concentration beside the values); in the data active means inhibition above about 30%;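 further: 0% = vehicle wells and 100% = reference inhibitor control wells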
CCHF vOTU inh = CCHFV vOTU protease inhibition; Pep-AMC fluorescence; inhibition, % at 11.5 µM; 370,000 compounds, 0.55% hits; AID 651958; further: 0% = vehicle wells with enzyme and 100% = no enzyme wells
3CLpro inhibitor = SARS-CoV 3CLpro protease inhibition | P0C6X7 | recombinant SARS-CoV 3CLpro, quenched FRET peptide cleavage | inhibition, % at 6 µM | 290,000 compounds, 0.14% hits | AID 1706; in the data active means inhibition above about 12%
DUSP3 inh = blocks human VHR1 dual specificity phosphatase; P51452; recombinant VHR phosphatase, pNPP absorbance; inhibition, % at 13.3 µM; 290,000 compounds, 0.52% hits; in the data active means inhibition above about 50%
Target sequence (P51452 whole entry, looked up): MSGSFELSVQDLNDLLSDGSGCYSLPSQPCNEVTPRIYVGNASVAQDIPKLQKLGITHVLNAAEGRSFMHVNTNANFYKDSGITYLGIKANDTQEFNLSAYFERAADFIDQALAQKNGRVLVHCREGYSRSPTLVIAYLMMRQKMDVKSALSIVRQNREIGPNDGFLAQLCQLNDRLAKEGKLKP
GDH-TPI counter = inhibits GDH-TPI coupling enzymes, artifact for Mtb FBA screen; GDH-TPI coupled enzyme counterscreen, NADH absorbance; inhibition, % at 4.8 µM; 360,000 compounds, 1.2% hits;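 further: 0% = DMSO wells and 100% = wells lacking the enzyme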
Numbers without * were called inactive; i = inactive; . = not tested or not shown; + = active, no number. Unless noted, no stated cut-off is given here; in the data, active means inhibition above about 30%; inactive means the rest.

SMILES	Mtb FBA inh	RecA splice inh	CCHF vOTU inh	3CLpro inhibitor	DUSP3 inh	GDH-TPI counter
COC(=O)[C@]12C[C@H](CC(=O)N3CCN(C(=O)c4ccco4)CC3)C(=O)N(Cc3ccco3)C1=C[C@H](C(C)C)O[C@@H]2C1CC1	.	.	20	.	.	.
CC1C(=O)NN=C1C(=O)N/N=C\c1ccc(O)cc1O (stereo unspecified)	-3	-7	4	0	-7	62*
COc1c(C=O)c2c(c(OC)c1OC)-c1ccc(OC)c(=O)cc1C(NC(C)=O)CC2 (stereo unspecified)	1	.	28	.	.	32*
CCOc1cc(/C=C2\SC(=S)N(C(C(=O)O)c3ccccc3)C2=O)ccc1O (stereo unspecified)	-18	7	28	2	-1	38*
CCC(=O)Nc1nc2n(n1)C(c1ccc(OC)cc1)C=C(c1ccccc1)N2 (stereo unspecified)	.	-321	.	2	11	.
Cc1ccc2[nH]c(=O)c(-c3noc(C(C)C)n3)cc2c1	21	-1	-24	4	5	10
N#C/C(=C\c1ccc(OCc2ccc(C(=O)O)cc2)cc1)C(=O)NCc1ccccc1	0	.	3	-3	18	36*
Cc1ccccc1NC(=O)CSc1nc(N)c(C#N)c(-c2cccs2)c1C#N	11	1	9	-3	-9	30
Cc1nc(N2CCOCC2)c2c(C)c(C(=O)Nc3ccc(F)cc3Cl)sc2n1	-3	1	-8	2	-7	-7
CCCCc1cc(=O)oc2cc(OCC(=O)NCCN3CCOCC3)c(Cl)cc12	4	-3	6	-1	-4	0
COc1ccc(C2CC(c3ccc(C(F)(F)F)cc3)=NN2c2ccc(S(N)(=O)=O)cc2)cc1 (stereo unspecified)	155*	.	-73	.	.	10
Cc1cccc(C2=NN(c3ccc(Br)cc3)[C@@H](C(=O)N3CCOC3=O)[C@@H]2c2ccccc2)c1	28*	.	.	.	.	17
Cc1cccc(Nc2nc(N)c([N+](=O)[O-])c(N3CCN(C)CC3)n2)c1	-2	3	2	-10	12	33*
C[C@@H]1NS(=O)(=O)c2ccc(F)cc2O[C@@H]1c1ccccc1	.	.	7	.	.	.
COc1cc(/C=N/NC(=O)c2nnn(-c3nonc3N)c2-c2cccs2)ccc1O	4	0	14	-1	4	47*
CCOC(=O)C1CCN(S(=O)(=O)c2cccc(-c3cn4cccnc4n3)c2)CC1	+	-5	-206	-2	14	8
N#C/C(=C\C=C\c1ccccc1)C(=O)NCc1ccco1	-5	-3	-7	-1	22	63*
Cc1cc(C)nc(N/N=C/c2ccco2)n1	-2	-6	-3	2	2	31*
O=C(O)CN1C(=O)/C(=C/c2ccccc2Cl)Oc2ccccc21	130*	-2	-42	1	-16	17
COc1ccc(OCC(=O)NCCCCCCNC(=O)COc2ccc(OC)cc2)cc1	-1	4	-1	0	6	3
Cc1ccc(N2C(=O)C3C4C=CC(CC4)C3C2=O)c([N+](=O)[O-])c1 (stereo unspecified)	-5	1	6	-2	55*	-4
COc1ccc2nc(/N=C/c3c(C)[nH]n(-c4ccc(C)cc4)c3=O)sc2c1	2	1	7	11	21	1
Nc1ccccc1-c1n[nH]c(=S)s1	61*	.	.	2	24	11
COc1ccc2[nH]c(C)c(C(=O)CN3CCN(C/C=C/c4ccccc4)CC3)c2c1	-2	2	31*	-3	38	-6
Cc1cccc(N2CC(C(=O)OCC(=O)c3ccc(OC(=O)c4cccs4)cc3)CC2=O)c1C (stereo unspecified)	1	36*	2	1	-13	-1
SMILES	Mtb FBA inh	RecA splice inh	CCHF vOTU inh	3CLpro inhibitor	DUSP3 inh	GDH-TPI counter
COc1cccc(/C=N/Nc2nc3ccccc3[nH]2)c1O	-4	0	15	1	24	36*
CCCCc1nnc(NC(=O)CSCc2cc(=O)n3cc(C)sc3n2)s1	2	-2	1	-2	56*	17
Cc1nc(-c2ccc(NC(=O)c3ccco3)cc2)cs1	-3	1	1	-5	3	-8
CCCCCc1c(C)nc(N2CCc3ccccc32)[nH]c1=O	2	-1	29	4	53*	10
O=C1CCCN1CCC(=O)N1CCCC(N2CCN(c3ccccc3F)CC2)C1 (stereo unspecified)	4	.	-3	3	2	4
Nc1c(C(=O)NCCN2CCOCC2)c2nc3ccccc3nc2n1-c1ccc2c(c1)OCO2	4	2	1	-1	-12	22
COC(=O)C1=C(C)OC(N)=C(C#N)C1c1ccsc1 (stereo unspecified)	1	-2	-6	-2	22	-4
CCOc1cc(/C=C2/NC(=S)NC2=O)ccc1OCc1ccc([N+](=O)[O-])cc1	0	1	7	-7	-18	2
CSc1ccc(/C=N/NC(=O)c2ccc(C)c(C)c2)cc1	1	0	6	0	5	24
O=S(=O)(Cc1ccccc1)C(c1ccccc1)S(=O)(=O)Cc1ccccc1	-1	.	26	.	.	4
OC[C@@H]1CN(Cc2cccc(C(F)(F)F)c2)C[C@H](n2cnc3c(NCc4ccco4)ncnc32)O1	1	.	1	.	.	-6
O=C1C(=O)N(Cc2cccnc2)C(c2cccc([N+](=O)[O-])c2)/C1=C(\O)c1ccc2c(c1)OCCO2 (stereo unspecified)	-3	-1	5	4	18	20
O=C(CCCC(=O)NCC1CCCO1)NCC1CCCO1 (stereo unspecified)	-1	-2	4	-4	10	-4
O=C(COc1ccc(Cl)cc1Br)NC(=O)NCc1ccccc1	-3	-1	5	2	37	0
Fc1ccc(-n2c(-c3ccco3)nc3nc4ccccc4nc32)cc1	126*	-14	-91	-4	49	12
COC(=O)[C@]1(C#N)CC(=O)N(Cc2ccc(Cl)cc2)[C@@H]1c1ccc(OC)cc1	.	.	-1	.	.	.
COc1ccc(NC(=O)Nc2ccc3c(c2)CC(=O)N([C@H](C)CO)C[C@H](C)[C@H](CN(C)Cc2ccc(C(=O)O)cc2)O3)cc1	-4	.	7	.	.	-4
Cc1ccc(-n2nc(C)c(NC(=O)CCl)c2C)cc1C	1	42*	-16	2	12	-5
COc1cccc(Oc2c(C)oc3c(CN4CCCCC4)c(O)ccc3c2=O)c1	179*	-4	-305	0	25	22
CN(C)S(=O)(=O)c1ccc(-c2csc(N/N=C/c3ccco3)n2)cc1	-3	0	-13	-4	19	33*
O=C(N/N=C/c1ccc([N+](=O)[O-])o1)c1cn(-c2ccccc2)nc1-c1ccc(Cl)cc1	-1	5	-4	-1	13	12
O=C1NCC(COc2ccc([N+](=O)[O-])cc2)O1 (stereo unspecified)	-2	0	-10	5	12	9
Cc1cc2ncn(/N=C/c3ccc([N+](=O)[O-])o3)c2cc1C	0	-3	-10	10	52*	12
Cc1ccc(C)c(-c2nc3ccc(N)cc3[nH]2)c1	189*	1	-100	6	10	-2
O=C(O)c1cc(-c2ccc(/C=C3/SC(=S)N(Cc4ccccc4)C3=O)o2)ccc1Cl	-2	.	5	4	-26	6
